# Sampled rows, rich in hits. Any-hit rate of the full collection: about 2.7%.
# HIV Env fusion: inhibitors of HIV Env-mediated cell fusion | HeLa-JRFL Env/CEM21 cell fusion, luciferase | inhibition, % at 12.3 µM | 360,000 compounds, 1.1% hits;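 active = mean replicate inhibition score of at least 50 and every replicate individually at or above 50; inconclusive = only one of the two criteria met; inactive = mean below 50 and not all replicates reaching 50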;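 also: 0% = plate neutral controls and 100% = maraviroc near 300 nM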
# Wnt act: Wnt/beta-catenin pathway activation. 300,000 compounds, 1.2% hits. Wnt/beta-catenin reporter cell assay, activator, plate reader. activation, % at 9.35 µM. AID 743398; in the data active = activation above about 30%, passing the limit was not always enough; inconclusive = no clear call, values can overlap the other calls;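 also: 0% = neutral control wells and 100% = positive control wells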
# MITF TRPM1 HTS: MITF TRPM1 promoter activation in melanoma cells; activation, % at 12.5 µM; SK-MEL-5 TRPM1-promoter luciferase, 24 h; % of positive control, neutral wells = 0; 300,000 compounds, 0.75% hits; AID 588334;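 active = mean activation of at least 80% with every replicate also reaching 80%; inconclusive = mean reaches 80% but some replicate falls short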;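 also: 0% = neutral control wells and 100% = parthenolide positive control wells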
# GSIS activator: primary screen for activators of insulin secretion dependent on glucose, INS-1E cells, GLuc reporter luminescence. INS-1E GLuc reporter insulin secretion, 2-3 h. activation, % at 16.6 µM. 370,000 compounds, 0.61% hits. AID 743287;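 active = lowest replicate activation of at least 40%, so every replicate reaches that level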;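 also: 0% = median of neutral control wells and 100% = median of IBMX positive control wells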
# F508del corr: CFTR F508del correction in bronchial cells; AID 720511; activity (quench increase), % at 7.58 µM; CFBE cells, YFP halide quenching; stimulated with forskolin plus potentiator P3; % fluorescence drop versus neutral controls; 350,000 compounds, 0.36% hits;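 active = mean added fluorescence quench of at least 8% versus neutral control, with both replicates also reaching 8%; inconclusive = only one of the mean or replicate conditions met; inactive = mean below 8% and not both replicates reaching 8%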;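 also: cells transiently co-express mutant CFTR-F508del with the halide-sensitive YFP; corrector assay measuring rescue of mutant channel to the surface after 24 h compound exposure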
# Active calls of the source: *; i = inactive; ? = inconclusive; . = no result shown; ! = repeats disagree; [ ] = dose if it differs, or a comment.
SMILES,HIV Env fusion,Wnt act,MITF TRPM1 HTS,GSIS activator,F508del corr
COc1ccccc1NC(=O)Nc1ccc2c(c1)C(=O)N(C)C[C@H](OC)[C@@H](C)CN[C@H](C)CO2,3.1[16.7 µM],.,.,-0.7,0.8
CC(=O)Nc1ccc2c(c1)C(=O)N(C)C[C@@H](C)[C@@H](CN(C)C)O2,.,.,.,5.5,.
O=C(CNC(=O)c1ccccc1)OC1CCCCC1,-18.0,47.1*,47.4,-1.1,-0.5
COc1ccc(C(=O)C[n+]2cc(-c3ccc(OC)cc3)n3c2CCCC3)cc1,-19.9,-1.0,-37.6,-47.1,0.1
C=CCN1C(=O)/C(=C2/Sc3ccccc3N2CC)SC1=S,-351.7,-0.6,1.8,-1.5,-5.4
CNc1nc(N)c(C(=O)C(C)(C)C)s1,-41.2,.,-6.3,47.0*,.
O=C(N/N=C/c1ccc(O)cc1O)NC12CC3CC(CC(C3)C1)C2,3.3,2.4,22.2,41.3*,4.2
O=C(O)c1ccccc1-c1ccccc1C(=O)Nc1ccc2c(c1)CCC2,4.3,0.7,-4.4,26.7,-1.5
COc1ccc(Nc2nc3ccc(OC)cc3s2)cc1,-12.6,28.3,90.6*,6.8,-1.4
N/C(=N\c1nc2ccccc2o1)NC(=O)c1ccccc1Br,-44.3,7.1,85.0*,-0.6,1.8
C/C=C/c1ccc2c(c1)O[C@@H](CN(C)Cc1ccncc1)[C@H](C)CN([C@H](C)CO)S2(=O)=O,5.6[16.7 µM],.,.,8.2,-0.4
CC1(c2ccc3ccccc3c2)CCC(=O)O1 (stereo not drawn),18.8,-0.2,-6.5,28.4,8.7*
Cc1ccccc1NC(=O)c1ccc(OCc2c(C)noc2C)cc1,-2.8,0.3,11.3,27.8,-0.3
C[C@H](CO)N1C[C@H](C)[C@@H](CN(C)Cc2cncnc2)Oc2ncc(/C=C/c3ccccc3)cc2C1=O,-4.7[16.7 µM],.,.,-19.2,-1.8
O=C(OCC(=O)N1CCN(Cc2ccccc2)CC1)c1cc(Cl)ccc1[N+](=O)[O-],.,36.9*,-1.5,-17.7,-3.5
COCC(=O)Nc1ccc2c(c1)C(=O)N(C)[C@H]1CC[C@H](CC(=O)NC3CCCC3)O[C@H]1CO2,56.8*[16.7 µM],.,.,14.5,2.5
O=C1c2cccc3c(O)ccc(c23)C(=O)N1c1ccc(Cl)cc1,15.2,0.0,-50.1,-2.7,18.5*
CC(C)NC(=O)N(C)C[C@H]1Oc2ccc(NS(C)(=O)=O)cc2C(=O)N(C)C[C@H]1C,.,.,.,5.7,.
CS(=O)(=O)Nc1ccc2c(c1)[C@H]1C[C@H](CC(=O)NCc3ccccn3)O[C@H](CO)[C@H]1O2,0.0[16.7 µM],.,.,-7.8,1.2
C[C@@H]1CN([C@H](C)CO)C(=O)c2cccc(NC(=O)Nc3ccc(C(F)(F)F)cc3)c2O[C@H]1CN(C)Cc1ccc(C(F)(F)F)cc1,59.0*[16.7 µM],.,.,-5.1,3.4
CO[C@@H]1CN(C)C(=O)c2ccc(NC(=O)C3CCC3)cc2OC[C@@H](C)N(Cc2ccncc2)C[C@@H]1C,.,.,.,0.6,1.0
Cc1nn(-c2cccc([N+](=O)[O-])c2)c(N)c1-c1ccccc1,-49.4,14.9,92.2*,2.2,-1.4
COc1ccc(-c2n(Cc3ccccc3)c3ccccc3[n+]2Cc2ccccc2)cc1,70.3*,-22.3,-77.9,-35.4,.
O=C(NCCO)c1cccc2c1-c1ccccc1C2=O,10.1,-1.2,4.6,1.7,1.4
C[C@@H]1CN([C@@H](C)CO)C(=O)c2cc(NC(=O)CCC(F)(F)F)ccc2O[C@@H](C)CCCCO[C@H]1CN(C)Cc1ccc(Cl)c(Cl)c1,4.6[16.7 µM],.,.,-11.2,2.1
SMILES,HIV Env fusion,Wnt act,MITF TRPM1 HTS,GSIS activator,F508del corr
COc1ccc(NC(=O)N(C)C[C@@H]2OCCCC[C@@H](C)Oc3ccc(NS(=O)(=O)c4ccc(OC)cc4)cc3C(=O)N([C@@H](C)CO)C[C@H]2C)cc1,-58.6[16.7 µM],.,.,-8.0,2.7
C[C@@H]1CN([C@H](C)CO)S(=O)(=O)c2ccc(C#Cc3ccc(F)cc3)cc2O[C@H]1CN(C)C(=O)CN(C)C,29.5[16.7 µM],.,.,59.6,-3.2
O=C(COC(=O)c1c(F)cccc1Cl)NC1CCCCC1,-36.2,16.5,85.2*,19.6,-0.2
CCOC(=O)/C(C#N)=C\c1cc(C)n(-c2ccccc2)c1C,i,12.1,.,.,.
O=C1/C(=C/c2cccc([N+](=O)[O-])c2)CCc2ccccc21,-15.3,.,6.2,39.7,.
C[C@@]12C(=O)N(c3cccc(F)c3)C(=O)N1[C@H](c1ccc(Cl)cc1)[C@@H]1C(=O)N(C3CCCCC3)C(=O)[C@@H]12,0.6,-2.6,9.4,2.3,1.2
Nc1nonc1-c1noc(COc2ccccc2Cl)n1,-332.7,42.8*,113.4*,.,.
O=C1CSC(c2ccccc2)N1c1ccccc1F (stereo not drawn),-2.2,0.8,6.9,38.7,1.0
c1ccc(-c2cnc(-c3cccnc3)o2)cc1,.,.,60.3,25.8,.
O=C(C[C@@H]1C=C[C@@H](NC(=O)Nc2cc(F)ccc2F)[C@H](CO)O1)Nc1ccc(-c2ccccc2)cc1,-1.4[16.7 µM],.,.,12.0,-0.1
COC(=O)c1c(-c2ccc(OC)cc2)sc2ccc(OC)cc12,-96.5,41.8*,66.5,0.1,-2.4
CCCSc1cc(NCCOC(=O)CCC)c([N+](=O)[O-])c2nonc12,1.8,.,1.3,13.7,.
CCCCOc1ccc(/C=C/C(=O)OCC(=O)NC2CCS(=O)(=O)C2)cc1OCC (stereo not drawn),-2.8,0.9,-1.8,44.8*,-1.7
CCOC(=O)Cn1cnc2c(sc3nc(C)cc(C)c32)c1=O,-25.1,37.6*,.,4.1,0.0
CCCCn1c(NC(C)CC)nc2c1c(=O)[nH]c(=O)n2C (stereo not drawn),.,.,4.6,129.2*,.
O=C(CCN1CCCCC1)N[C@@H]1CC[C@H](CCn2cc(-c3ccccc3)nn2)O[C@@H]1CO,-8.3[16.7 µM],.,.,-5.1,1.8
O=C(Nc1ccc2c(c1)CCC2)c1ccccc1F,-202.4,30.1*,33.5,-0.7,.
CN(C)C(=O)c1cccc(-c2ccc([C@H]3[C@@H](CO)N4CCCCN(C(=O)C5CCCC5)C[C@H]34)cc2)c1,.,.,.,.,-1.5
COc1ccc(NC(=O)c2cc3ccccn3n2)cc1,-45.3,30.6*,.,-4.3,-0.6
Cc1ccc(N=Nc2c(C)[nH]n(C(N)=S)c2=O)cc1,-63.5,19.4,46.2,16.9,3.8
N/C(=N\N=C\c1ccc(O)cc1)c1nonc1N,-90.5,49.4*,65.2,-3.8,-0.5
COc1cccc2cc(-c3ccccc3)c(=O)oc12,-42.6,34.8*,62.1,6.1,3.5
Cc1ccc(NC(=O)c2ccc(-c3nn(C)c(=O)c4ccccc34)cc2)cc1,74.6*,.,.,-21.0,.
